This is part of a sample that, as a whole, favours compounds with a hit. Of some 79,000 tested, about 15% had one in any assay. A number with no mark means an inactive call. Calls of active or inactive are those of the source. Cut-off read from the data, not from the text of the source: active = growth inhibition above about 70%; inactive = the rest.
Columns and labels:
[1] = NCI Yeast Anticancer Drug Screen. Data for the rad50 strain (AID 155);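 note: 0% = growth of vehicle-only cultures of the same strain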; details: S. cerevisiae rad50 strain growth inhibition; at 50.0 µM; stronger effect = higher value
Outline: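 A DNA repair-deficient yeast mutant serves as the test organism; compound-induced growth inhibition is calculated against vehicle-treated cells.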

[2] = NCI Yeast Anticancer Drug Screen. Data for the mec2-1 strain (AID 157); details: S. cerevisiae mec2-1 strain, at 50.0 µM, stronger effect = higher value
Outline: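 Each compound was tested on mec2-1 yeast, a strain altered in DNA damage repair or cell cycle control. Growth inhibition is reported relative to vehicle.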

[3] = NCI Yeast Anticancer Drug Screen. Data for the sgs1 mgt1 strain (AID 161);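 note: 0% = growth of cultures given vehicle only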; details: S. cerevisiae sgs1 mgt1 strain, at 50.0 µM, stronger effect = higher value
Outline: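 Inhibition of yeast growth, normalised to vehicle-treated controls, is reported for a strain bearing genetic alterations in DNA damage repair.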

[4] = NCI Yeast Anticancer Drug Screen. Data for the cln2 rad14 strain (AID 165);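 note: 0% = growth equal to vehicle treated cultures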; details: S. cerevisiae cln2 rad14 strain, at 50.0 µM, stronger effect = higher value
Outline: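 Test compounds were added to cln2 rad14 yeast cultures; inhibition of growth was then determined by comparison with vehicle treatment.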

[5] = NCI Yeast Anticancer Drug Screen. Data for the bub3 strain (AID 167); details: S. cerevisiae bub3 mutant strain, at 50.0 µM, stronger effect = higher value
Outline: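 Inhibition values come from growth of compound-treated mutant yeast normalised to vehicle-treated controls.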

[6] = NCI Yeast Anticancer Drug Screen. Data for the mlh1 rad18 strain (AID 175); details: S. cerevisiae mlh1 rad18 strain growth inhibition; at 50.0 µM; stronger effect = higher value
Outline: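 Inhibition values reflect reduced growth of mutant yeast versus vehicle-treated controls following compound exposure; the mutations affect DNA damage repair.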

[CH3][Sn]([CH3])([Br])[CH2]CCCBr
growth inhibition [1]: 98.9% (active)
growth inhibition [2]: 99.5% (active)
growth inhibition [3]: 99.4% (active)
growth inhibition [4]: 98.7% (active)
growth inhibition [5]: 99.1% (active)
growth inhibition [6]: 99.3% (active)

Cn1c2c(c3ccccc31)CCN1OCC=C[C@@H](C(=O)O)[C@@H]21
growth inhibition [1]: -8.3%
growth inhibition [2]: 3.15%
growth inhibition [3]: -6.3%
growth inhibition [4]: 5.55%
growth inhibition [5]: 42.3%
growth inhibition [6]: -8.85%

CC(NC(=O)c1ccccc1)N(C)[N+](=O)[O-] (stereo not given)
growth inhibition [1]: -3.7%
growth inhibition [2]: 4%
growth inhibition [3]: 2.5%
growth inhibition [4]: -13.4%
growth inhibition [5]: 5.45%
growth inhibition [6]: -5.55%

Nc1nc(N)c(N=Nc2ccc([As](=O)(O)O)c(O)c2)c(N)n1
growth inhibition [1]: -4%
growth inhibition [2]: -6.9%
growth inhibition [3]: -36%
growth inhibition [4]: -18.4%
growth inhibition [5]: -43%
growth inhibition [6]: -18.1%

Brc1ccc(Oc2ccc(Br)cc2Br)c(Br)c1
growth inhibition [1]: 13.9%
growth inhibition [2]: -21.5%
growth inhibition [3]: 8.2%
growth inhibition [4]: 2%
growth inhibition [5]: 21.6%
growth inhibition [6]: 32.4%

c1ccc(-c2cc(-c3ccccc3)c(OOc3c(-c4ccccc4)cc(-c4ccccc4)cc3-c3ccccc3)c(-c3ccccc3)c2)cc1
growth inhibition [1]: -6.7%
growth inhibition [2]: -0.7%
growth inhibition [3]: -0.95%
growth inhibition [4]: -27.9%
growth inhibition [5]: -10%
growth inhibition [6]: 16.6%

COc1ccc2nc3ccccc3c(NCCCN(C)CCCl)c2c1
growth inhibition [1]: 67.8%
growth inhibition [2]: 56.5%
growth inhibition [3]: 57.8%
growth inhibition [4]: 50.5%
growth inhibition [5]: -0.5%
growth inhibition [6]: 66.2%

Cc1ccc2cc3c(ccc4ccccc43)c3c2c1CC3
growth inhibition [1]: -9.05%
growth inhibition [2]: -23.9%
growth inhibition [3]: -2.75%
growth inhibition [4]: -3.4%
growth inhibition [5]: 13.3%
growth inhibition [6]: 1.85%

N=C(N)n1cc(/C=N/N=C(N)N)cn1
growth inhibition [1]: -4.4%
growth inhibition [2]: -4.35%
growth inhibition [3]: -0.15%
growth inhibition [4]: 0.1%
growth inhibition [5]: -8.3%
growth inhibition [6]: 5.8%

CC1(C)CN=C(Nc2ccc(F)c(Cl)c2)S1
growth inhibition [1]: 12.9%
growth inhibition [2]: 1.15%
growth inhibition [3]: -17.9%
growth inhibition [4]: 9.8%
growth inhibition [5]: -24.7%
growth inhibition [6]: -35.4%

O=C1CC(=O)NC(=S)N1
growth inhibition [1]: 2.15%
growth inhibition [2]: 21.1%
growth inhibition [3]: -13.5%
growth inhibition [4]: -21.4%
growth inhibition [5]: 4.85%
growth inhibition [6]: -5.75%

CC(C)NCC(O)c1ccc(Cl)c(Cl)c1 (stereo not given)
growth inhibition [1]: -28.6%
growth inhibition [2]: -40%
growth inhibition [3]: -14%
growth inhibition [4]: 7.25%
growth inhibition [5]: -27.2%
growth inhibition [6]: -33.8%

O=C(O)Cc1ccc(O)c(O)c1.[Pt].c1ccc([PH+](c2ccccc2)c2ccccc2)cc1.c1ccc([PH+](c2ccccc2)c2ccccc2)cc1
growth inhibition [1]: 43.2%
growth inhibition [2]: 33.9%
growth inhibition [3]: 37.8%
growth inhibition [4]: 42.5%
growth inhibition [5]: 26.5%
growth inhibition [6]: 63.9%

CC(=O)Cc1c[nH]c2ccccc12
growth inhibition [1]: -25.2%
growth inhibition [2]: -41.3%
growth inhibition [3]: -9.35%
growth inhibition [4]: -1.5%
growth inhibition [5]: -28.2%
growth inhibition [6]: -25.2%

CC(=O)[O-].CC(=O)[O-].O=C(N/N=C/c1cc(Cl)cc(Cl)c1O)c1ccncc1.[Cu+2]
growth inhibition [1]: 2.55%
growth inhibition [2]: 2.75%
growth inhibition [3]: 10.7%
growth inhibition [4]: 51.1%
growth inhibition [5]: -4.05%
growth inhibition [6]: 9.85%

ClCCN(CCCl)c1ccc(/C=N/N=C2c3ccccc3-c3ccccc32)cc1
growth inhibition [1]: -21.6%
growth inhibition [2]: -7.05%
growth inhibition [3]: -6.2%
growth inhibition [4]: -2.95%
growth inhibition [5]: -18.9%
growth inhibition [6]: -4.5%

COc1ccc2c(c1OC(C)=O)-c1cc(OC(C)=O)cc3c1C(C2)NCC3 (stereo not given)
growth inhibition [1]: 11.7%
growth inhibition [2]: -4%
growth inhibition [3]: -5.7%
growth inhibition [4]: 6.65%
growth inhibition [5]: 1.9%
growth inhibition [6]: 4.4%

c1cc[c]([Ge]([c]2ccccc2)[c]2ccccc2)cc1
growth inhibition [1]: 23.1%
growth inhibition [2]: -3.8%
growth inhibition [3]: 3.05%
growth inhibition [4]: 20.3%
growth inhibition [5]: -5.15%
growth inhibition [6]: 14.4%

Nc1nc(CC(N)C(=O)O)c[se]1 (stereo not given)
growth inhibition [1]: 56.8%
growth inhibition [2]: 28.4%
growth inhibition [3]: 21.1%
growth inhibition [4]: 5.35%
growth inhibition [5]: 21.3%
growth inhibition [6]: 11%

CCC1(CCOc2ccccc2)C(=O)NC(=O)NC1=O
growth inhibition [1]: -10.9%
growth inhibition [2]: -1.45%
growth inhibition [3]: 1.3%
growth inhibition [4]: -6.55%
growth inhibition [5]: 1.6%
growth inhibition [6]: -1.85%
